PNC inhibitor: inhibitors of perinucleolar compartment assembly; PC3M PTB-GFP, PNC prevalence imaging, 16 h; stronger effect = lower value; activity change (PNC), negative = inhibition, % at 10 µM; 140,000 tested, 3.1% active; AID 2417;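 active means readout at or below -70, meaning at least 70% loss of cells showing the perinucleolar compartment, a nuclear body marking cancer cells; inconclusive means readout between -30 and a set limit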
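PC3M cells stably expressing PTB-GFP, 750–1000 cells/well, treated 16 h at 37 °C with compound (23 nl of library stock), in duplicate. After paraformaldehyde fixation and Hoechst stain, imaged at 20x; PNC prevalence scored by image analysis.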
ALDH1A1 inh-1: inhibitors of human aldehyde dehydrogenase 1A1; 220,000 tested, 7.3% active; Purified ALDH1A1, NADH fluorescence, propionaldehyde substrate; AID 1030; P00352; Potency, µM (titrated, usually from 75.3 µM), actives largely listed as inhibitors
IMPase Li cell: IMPase inhibition in cells with lithium potentiation; AID 1457; CHO-M1 cells, IP1 TR-FRET (IP-One), carbachol + lithium; Potency, µM (doses to about 59.4 µM), usual class: inhibitors; 210,000 tested, 0.35% active; active means well fitted inhibition curve with a large enough effect; inconclusive means small, poorly fitted or top-dose-only effect; inactive means no such curve, though single readings can be large or run the other way;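 further: IP1 builds up when IMPase is blocked and the TR-FRET signal falls; nearly all actives have a fitted effect of over 50% in size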
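CHO cells stably expressing M1 receptor (2000/well, cultured 16–30 h) treated 30 min at 37C with compound plus low lithium. Cytosolic IP1 by TR-FRET (665/620 ratio and 620 channel) after 10 min lysis; AC50 by Hill fit.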
HPGD block: inhibitors of human 15-hydroxyprostaglandin dehydrogenase (HPGD); P15428; purified HPGD, NADH fluorescence kinetic, PGE2 substrate; Potency, µM, hits mostly inhibitors; 150,000 tested, 4.3% active
Target sequence (P15428 whole entry, looked up): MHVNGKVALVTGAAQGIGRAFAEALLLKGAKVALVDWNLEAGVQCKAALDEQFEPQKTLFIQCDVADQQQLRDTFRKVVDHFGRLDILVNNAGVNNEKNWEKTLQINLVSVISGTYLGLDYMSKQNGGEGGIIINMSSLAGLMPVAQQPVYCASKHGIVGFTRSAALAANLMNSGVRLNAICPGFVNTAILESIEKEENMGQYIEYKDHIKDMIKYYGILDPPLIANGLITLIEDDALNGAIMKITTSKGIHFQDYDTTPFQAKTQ
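20 nM HPGD preincubated 15 min at room temperature with compound in 50 mM Tris-HCl pH 8, 0.01% Tween 20. Started with 1 mM NAD+ and 30 uM prostaglandin E2; NADH fluorescence (360/450 nm) read 5 times over 30-s intervals, last minus first.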
IMPase inh: IMPase inhibition in cells | AID 901 | CHO-M1 cells, IP1 accumulation, HTRF TR-FRET ratio | inhibition (IP1 accumulation), % at 46.1 µM | 120,000 tested, under 10 active; active means well fitted curve in the direction sought with a large enough effect in the signal ratio, not every such curve was filed as active; inconclusive means small, poorly fitted or top-dose-only effect, or a change in a side signal; inactive means no such curve, though single readings can be large or run the other way; the % refers to the signal ratio;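 further: cells stimulated with carbachol in lithium chloride buffer; higher means more IMPase inhibition seen as more IP1 and lower FRET ratio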
Target sequence (P97697 whole entry, looked up): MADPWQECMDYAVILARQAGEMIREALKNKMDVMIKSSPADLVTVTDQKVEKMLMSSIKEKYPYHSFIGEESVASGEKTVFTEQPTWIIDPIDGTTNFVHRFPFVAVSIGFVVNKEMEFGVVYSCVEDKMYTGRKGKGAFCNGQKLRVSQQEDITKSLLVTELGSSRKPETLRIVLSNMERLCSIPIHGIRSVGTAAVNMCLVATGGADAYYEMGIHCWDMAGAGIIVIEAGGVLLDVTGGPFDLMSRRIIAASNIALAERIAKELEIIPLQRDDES
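Seeded CHO-M1 cells were dosed with compound at up to 46 uM, stimulated with carbachol for 30 min, then lysed in IP-One detection reagents. Higher IP1 lowers the TR-FRET signal.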
HPGD inh cf: confirmation of human HPGD inhibitors. shares compounds with HPGD block. recombinant HPGD, NADH fluorescence, PGE2 substrate. Potency, µM (top dose mostly 57.1 µM), hits mostly inhibitors. 90 tested, 90% active. AID 2429; calls by dose curve
ALDH1A1 inh-2: Confirms inhibition of human ALDH1A1 with counterscreen; shares compounds with ALDH1A1 inh-1; purified ALDH1A1, NADH fluorescence, propionaldehyde/NAD+; Potency, µM (series often up to 57.1 µM), hits mostly inhibitors; 90 tested, 90% active; AID 493210; calls by dose curve
A number is an active result; - = inactive; ? = inconclusive; . = no result given; [ ] = dose if it differs, or a comment. Compounds with a hit are over-represented: about 11% of the library has one in this group of screens. Unless noted, the call rests on the fitted dose curve; in most records, active means well fitted inhibition curve with a large enough effect (not every such curve was filed as active); inconclusive means small, poorly fitted or top-dose-only effect, or another doubt; inactive means no such curve, though single readings can be large or run the other way.

SMILES	PNC inhibitor	ALDH1A1 inh-1	IMPase Li cell	HPGD block	IMPase inh	HPGD inh cf	others
COc1ccc(C(=O)NC(=S)Nc2nc(C)c(C(=O)N(C)C)s2)cc1	?	?	-	-	-	.
COc1ccc(S(=O)(=O)NCC2CCCN(C(=O)c3sccc3C)C2)cc1 (stereo not given)	.	0.18µM	-	.	.	.	ALDH1A1 inh-2=0.089µM
CN(Cc1ccccc1)C(=O)[C@H](Cc1ccc2ccccc2c1)NC(=O)[C@@H]1C[C@@H](O)CN1C(=O)c1cn(C)c2ccccc12	.	-	-	-	.	.
CCC(C)(C)NC(=O)C(c1ccc(C)cc1)N(CCN1CCOCC1)C(=O)CNC(=O)c1cccs1 (stereo not given)	.	-	-	.	.	.
O=C1C(=O)N(Cc2ccc(Cl)c(Cl)c2)c2ccccc21	.	0.05µM	-	-	-	.	ALDH1A1 inh-2=0.079µM
Nc1cc(N2CCCCC2)nc(N)[n+]1OS(=O)(=O)[O-]	.	-	-	.	.	.
O=C(C1CCC(Cn2c(=S)[nH]c3ccccc3c2=O)CC1)N1CCOCC1 (stereo not given)	-	-	-	1.6µM	-	2.5µM
Cc1ccc(-c2n[nH]c(=S)n2/N=C/C=C\c2ccccc2[N+](=O)[O-])cc1	-	-	-	0.89µM	?	0.5µM
COc1ccc(OC)c(C(=O)c2ccc(C(=O)N3CCCCC3)cc2)c1	-	?	-	0.25µM	-	0.2µM
O=C(c1ccc2c(c1)OCO2)N1CCCCC1	.	-	-	0.1µM	-	0.063µM
CCCCOC(=O)c1ccc(NC(=O)C2CCCO2)cc1 (stereo not given)	-	-	-	-	-	.
O=C(CCc1ccc(Oc2cc([N+](=O)[O-])cc([N+](=O)[O-])c2)cc1)Nc1cccc(Cl)c1	-	?	-	-	.	-
C=C(C)C(O)/C=C/c1ccc(Br)cc1 (stereo not given)	.	-	-	-	.	.
COC(=O)[C@@]1(Cc2ccc(F)cc2)[C@H]2c3cc(C(=O)N4CCCC4)n(Cc4cccc5ccccc45)c3C[C@H]2CN1C(=O)c1ccccc1	.	-	-	-	.	.
CC#CCOCC/C=C1/c2ccccc2C(OC)C1C (stereo not given)	.	-[13.5 µM]	.	.	.	.
COC(=O)CSc1nc2nc(C)c(Br)cc2[nH]1	-	-	-	-	-	?
Cc1ccc(CN(c2ccc(C(=O)N3CCc4ccccc4C3)cc2)S(C)(=O)=O)cc1	?	-	-	?	-	11µM
COc1ccc(/C=C2\CCCc3c2nc2ccccc2c3C(=O)OCC(=O)c2c(N)n(C)c(=O)n(C)c2=O)cc1	-	-	-	-	.	.
O=C(c1ccc2c(c1)OCCO2)N1CCCCC1	-	-	-	0.13µM	-	0.22µM
Cc1ccc(S(=O)(=O)NCc2ccc(C(=O)N3CCc4ccccc4C3)cc2)cc1	-	?	-	1.4µM	.	2.2µM
CC1=NOC(=O)/C1=C/c1ccc(-c2ccc(Cl)cc2)o1	-	4µM	-	1.1µM	-	1.1µM
Nc1ncnc2c1nc(Br)n2C1O[C@H]2COP(=O)(O)O[C@@H]2C1O (stereo not given in full)	.	-	-	-	.	.
Cc1ccc(C)c(S(=O)(=O)Nc2cc(SCC(=O)O)c(O)c3ccccc23)c1	-	25µM	-	0.89µM	.	0.4µM
Cc1ccc(CNC(=O)c2ccc(Cl)cc2[N+](=O)[O-])cc1	-	-	-	0.2µM	-	2µM
COc1ccccc1N(CC(=O)Nc1cccnc1)S(C)(=O)=O	-	-	-	-	-	.
SMILES	PNC inhibitor	ALDH1A1 inh-1	IMPase Li cell	HPGD block	IMPase inh	HPGD inh cf	others
CC1=NOC(=O)/C1=C\c1ccc(-c2cc(Cl)ccc2Cl)o1	-	3.5µM	?	1.4µM	-	0.45µM
C=CCC(C)(O)c1cccc(Br)c1 (stereo not given)	.	-	-	-	.	.
COc1ccc(C(=O)c2ccccc2O)c(O)c1	.	-	-	0.5µM	-	1µM
Nn1c(SC/C=C/c2ccccc2)nnc1-c1ccncc1	-	-	-	-	?	.
COc1cc(/C=N/NC(=O)C(N)=O)ccc1OCC(=O)N1C(C)CCCC1C (stereo not given)	.	-	-	.	.	.
CCOC(=O)CC(=O)CSc1nc(C)nc2c1oc1ccccc12	-	?	-	?	-	.
CCC1CCCCN1C(=O)c1nn2cccnc2c1Cl (stereo not given)	-	-	-	-	-	-
CC#CCN1c2ccccc2[C@]23C[C@@H](C(=O)OC)N(S(=O)(=O)c4ccc(Br)cc4)C2=NC(C(=O)OC)=C(C(=O)OC)[C@H]13	.	-[13.5 µM]	-	-	.	.
CCNC(=O)c1ccc(CSc2ccc(Cl)cc2)cc1	-109	-	-	-	.	?
O=c1c2ccccc2sn1-c1ccccc1	-	4.5µM	-	0.56µM	-	0.45µM
O=C(CSc1nc(-c2ccccc2)nn1C(=O)c1ccccc1)Nc1cccc([N+](=O)[O-])c1	-	22µM	-	1.3µM	-	2.5µM
C1CCC(NC(=NC2C3CC4CC(C3)CC2C4)N2CCOCC2)CC1 (stereo not given)	.	-	-	.	.	.
COc1ccc(C)cc1NC(=O)C(Sc1nncn1C)c1ccccc1 (stereo not given)	.	-	-	.	.	.
Cc1ccccc1CSc1nc2ccccc2c(=O)[nH]1	-	-	-	1.6µM	.	1µM
COCc1cc(C)nc2sc(C(=O)Nc3ccc(OC(F)(F)F)cc3)c(N)c12	.	.	.	.	-	.
COc1ccc(S(=O)(=O)NCC2CCCN(C(=O)c3ccccc3)C2)cc1 (stereo not given)	.	0.2µM	-	.	.	.	ALDH1A1 inh-2=0.2µM
CCC(Sc1nc2cc(OC)c(OC)cc2c(=O)n1Cc1ccco1)C(=O)NCCOC (stereo not given)	-	0.79µM	-	-	-	.	ALDH1A1 inh-2=0.25µM
O=C(c1ccc2c(c1)OCO2)N1CCc2ccccc2C1	-	?	-	0.45µM	-	0.71µM
CC1CCCC(C)N1C(=O)c1cc2ncc(CCCl)cn2n1 (stereo not given)	-84	?	-	1µM	.	0.79µM
O=C(CCSc1ccccc1)NC(=O)COC(=O)c1ccc(OC(F)F)cc1	-	?	.	.	-	.
Fc1ccc(NC(=S)NCc2ccccc2Cl)cc1	-	-	-	-	.	.
Cc1nc2cnc(N3CCN(C)CC3)nc2n(-c2ccccc2)c1=O	.	?	-	.	.	.
COc1ccccc1/C=C/C=N/n1c(-c2ccc(C)cc2)n[nH]c1=S	?	32µM	-	1.4µM	.	1.6µM
CC(NC(=O)COC(=O)Cc1ccsc1)c1ccccc1 (stereo not given)	-	-	-	-	.	.
O=C(CCc1ccc(Oc2cc([N+](=O)[O-])cc([N+](=O)[O-])c2)cc1)N1CCCCC1	-	4.5µM	-	0.045µM	-	0.22µM
SMILES	PNC inhibitor	ALDH1A1 inh-1	IMPase Li cell	HPGD block	IMPase inh	HPGD inh cf	others
C=C(C)c1cccc(C(C)(C)NC(=O)N2CCN(C/C=C/c3ccccc3)CC2)c1	-	-	-	-	-	.
CCCCCOC(=O)CSc1nnc(-c2ccccc2)c(=O)[nH]1	-	-	-	-	-	.
N#CCOc1nc(N2CCCCC2)nc(N2CCCCC2)n1	.	-	-	.	.	.
CN(C)CCCCNC(=O)c1ccc(-n2c(=O)c(=O)[nH]c3ccccc32)cc1	.	-	.	-	.	.
CCC(Sc1nc(N)c(NC(=O)c2ccc(OC)cc2)c(=O)[nH]1)C(=O)O (stereo not given)	.	-	-	.	.	.
O=S(=O)(Nc1cc(Sc2cccc3cccnc23)c(O)c2ccccc12)c1ccccc1	-103	?	-	1.1µM	.	0.63µM
